Data published in PubChem BioAssay AID1159580 (chemical genetic matrix, 2015).
The campaign covered roughly 5,500 compounds. About 2,000 (36%) were called active. Inconclusive results (about 18%) are left out. No stated cut-off is given here; in the data, active means normalized growth mostly below about 0.91 (no sharp cut-off); inconclusive means no clear call, values can overlap the other calls; inactive means mostly above about 0.92. Some of the results follow.

Experiment: chemical genetic growth profiling, strain panel (AID 1159580);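 further: tested at 20 µM; growth read once vehicle control cultures reached saturation at 30 °C; 1 = growth at the plate median or of vehicle wells; lower values mean less growth of the strain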
Conditions: growth OD

Measured: normalized growth

COC(=O)C1[C@H]2C[C@H]3c4[nH]c5ccccc5c4CCN3C[C@@H]2CC[C@@H]1O (some centres not stated)
inactive: S. cerevisiae deletion strains, locus YJR075W, strain HOC1, hits give low values 1.02 | S. cerevisiae deletion strains, locus YKL009W, strain mrt4, hits give low values 0.996 | S. cerevisiae deletion strains, locus YKL068W, hits give low values 1.01 | S. cerevisiae deletion strains, locus YKL085W, strain MDH1 (second series), hits give low values 1.01 | S. cerevisiae deletion strains, locus YKL085W, strain MDH1, hits give low values 1.01 | S. cerevisiae deletion strains, locus YKL160W, strain elf1, hits give low values 0.987 | S. cerevisiae deletion strains, locus YKL190W, strain CNB1, hits give low values 1.02 | S. cerevisiae deletion strains, locus YKR001C, strain vps1, hits give low values 1.02 | S. cerevisiae deletion strains, locus YKR026C, strain gcn3, hits give low values 0.971 | S. cerevisiae deletion strains, locus YKR091W, strain srl3, hits give low values 0.985 | S. cerevisiae deletion strains, locus YLL001W, strain dnm1, hits give low values 0.984 | S. cerevisiae deletion strains, locus YLL026W, hits give low values 0.965 | S. cerevisiae deletion strains, locus YLL041C, strain sdh2, hits give low values 0.974 | S. cerevisiae deletion strains, locus YLR027C, strain aat2, hits give low values 0.988 | S. cerevisiae deletion strains, locus YLR039C, strain RIC1, hits give low values 1.02 | S. cerevisiae deletion strains, locus YLR058C, strain SHM2, hits give low values 1.01 | S. cerevisiae deletion strains, locus YLR102C, strain apc9, hits give low values 1.02 | S. cerevisiae deletion strains, locus YLR113W, strain HOG1, hits give low values 1.01 | S. cerevisiae deletion strains, locus YLR221C, strain rsa3, hits give low values 1.01 | S. cerevisiae deletion strains, locus YLR258W, strain gsy2, hits give low values 0.98 | S. cerevisiae deletion strains, locus YLR262C, strain YPT6 (second series), hits give low values 0.974 | S. cerevisiae deletion strains, locus YLR262C, strain YPT6, hits give low values 1 | S. cerevisiae deletion strains, locus YLR268W, strain sec22, hits give low values 1.06 | S. cerevisiae deletion strains, locus YLR320W, strain mms22, hits give low values 1.02 | S. cerevisiae deletion strains, locus YLR330W, strain CHS5, hits give low values 1.01 | S. cerevisiae deletion strains, locus YLR342W, strain FKS1 (second series), hits give low values 1 | S. cerevisiae deletion strains, locus YLR342W, strain FKS1, hits give low values 0.981 | S. cerevisiae deletion strains, locus YLR357W, strain rsc2, hits give low values 0.985 | S. cerevisiae deletion strains, locus YLR370C, strain arc18, hits give low values 0.965 | S. cerevisiae deletion strains, locus YLR371W, strain rom2, hits give low values 1.02 | S. cerevisiae deletion strains, locus YLR384C, strain iki3, hits give low values 0.969 | S. cerevisiae deletion strains, locus YLR418C, strain cdc73, hits give low values 1.02 | S. cerevisiae deletion strains, locus YML016C, strain PPZ1, hits give low values 1.01 | S. cerevisiae deletion strains, locus YML032C, strain rad52, hits give low values 1.03 | S. cerevisiae deletion strains, locus YML120C, strain ndi1, hits give low values 0.966 | S. cerevisiae deletion strains, locus YML124C, strain tub3, hits give low values 1.01 | S. cerevisiae deletion strains, locus YMR058W, strain fet3, hits give low values 0.974 | S. cerevisiae deletion strains, locus YMR078C, strain ctf18, hits give low values 1.01 | S. cerevisiae deletion strains, locus YMR125W, strain sto1, hits give low values 0.981 | S. cerevisiae deletion strains, locus YMR129W, hits give low values 0.988 | S. cerevisiae deletion strains, locus YMR205C, strain PFK2, hits give low values 0.991 | S. cerevisiae deletion strains, locus YMR223W, strain ubp8, hits give low values 1.01 | S. cerevisiae deletion strains, locus YMR231W, strain pep5, hits give low values 0.978 | S. cerevisiae deletion strains, locus YMR263W, strain SAP30, hits give low values 1.03 | S. cerevisiae deletion strains, locus YMR307W, strain GAS1, hits give low values 0.952 | S. cerevisiae deletion strains, locus YNL067W, strain RPL9B, hits give low values 1.03 | S. cerevisiae deletion strains, locus YNL071W, strain lat1, hits give low values 0.976 | S. cerevisiae deletion strains, locus YNL128W, strain TEP1, hits give low values 1.02 | S. cerevisiae deletion strains, locus YNL153C, strain GIM3, hits give low values 1.01 | S. cerevisiae deletion strains, locus YNL183C, strain NPR1, hits give low values 0.981 | S. cerevisiae deletion strains, locus YNL209W, strain ssb2, hits give low values 0.959 | S. cerevisiae deletion strains, locus YNL233W, strain BNI4, hits give low values 1.01 | S. cerevisiae deletion strains, locus YNL248C, strain rpa49, hits give low values 0.998 | S. cerevisiae deletion strains, locus YNL250W, strain rad50, hits give low values 1.02 | S. cerevisiae deletion strains, locus YNL271C, strain bni1, hits give low values 1.02 | S. cerevisiae deletion strains, locus YNL298W, strain CLA4, hits give low values 1.02 | S. cerevisiae deletion strains, locus YNL307C, strain MCK1, hits give low values 1.02 | S. cerevisiae deletion strains, locus YNL322C, strain KRE1 (second series), hits give low values 0.973 | S. cerevisiae deletion strains, locus YNL322C, strain KRE1, hits give low values 1.02 | S. cerevisiae deletion strains, locus YNR049C, strain mso1, hits give low values 0.97 | S. cerevisiae deletion strains, locus YNR052C, strain pop2, hits give low values 1.02 | S. cerevisiae deletion strains, locus YOL006C, strain TOP1, hits give low values 1.06 | S. cerevisiae deletion strains, locus YOL012C, strain htz1 0.74 | S. cerevisiae deletion strains, locus YOL147C, strain pex11, hits give low values 1.02 | S. cerevisiae deletion strains, locus YOR001W, strain rrp6, hits give low values 0.961 | S. cerevisiae deletion strains, locus YOR061W, strain CKA2, hits give low values 1.01 | S. cerevisiae deletion strains, locus YOR069W, strain VPS5, hits give low values 1.01 | S. cerevisiae deletion strains, locus YOR070C, strain gyp1, hits give low values 0.983 | S. cerevisiae deletion strains, locus YOR080W, strain dia2, hits give low values 0.934 | S. cerevisiae deletion strains, locus YOR083W, strain WHI5, hits give low values 0.979 | S. cerevisiae deletion strains, locus YOR106W, strain vam3, hits give low values 0.949 | S. cerevisiae deletion strains, locus YOR136W, strain idh2, hits give low values 1.02 | S. cerevisiae deletion strains, locus YOR144C, strain elg1, hits give low values 1.01 | S. cerevisiae deletion strains, locus YOR184W, strain ser1, hits give low values 1.01 | S. cerevisiae deletion strains, locus YOR231W, strain MKK1, hits give low values 1.02 | S. cerevisiae deletion strains, locus YOR265W, strain rbl2, hits give low values 0.978 | S. cerevisiae deletion strains, locus YOR270C, strain vph1, hits give low values 0.935 | S. cerevisiae deletion strains, locus YOR290C, strain snf2, hits give low values 0.974 | S. cerevisiae deletion strains, locus YOR316C, strain cot1, hits give low values 1.02 | S. cerevisiae deletion strains, locus YPL051W, strain arl3, hits give low values 0.961 | S. cerevisiae deletion strains, locus YPL055C, strain LGE1, hits give low values 1.02 | S. cerevisiae deletion strains, locus YPL078C, strain atp4, hits give low values 0.963 | S. cerevisiae deletion strains, locus YPL106C, strain sse1, hits give low values 0.906 | S. cerevisiae deletion strains, locus YPL240C, strain hsp82, hits give low values 0.995 | S. cerevisiae deletion strains, locus YPL241C, strain CIN2, hits give low values 1.01 | S. cerevisiae deletion strains, locus YPL256C, strain CLN2, hits give low values 0.998 | S. cerevisiae deletion strains, locus YPR119W, strain clb2, hits give low values 1.02 | S. cerevisiae deletion strains, locus YPR141C, strain kar3, hits give low values 1.02 | S. cerevisiae deletion strains, locus YPR163C, strain tif3, hits give low values 1.02 | S. cerevisiae deletion strains, locus YPR167C, strain met16, hits give low values 1.02 | S. cerevisiae deletion strains, strain wtn01, hits give low values 1.04 | S. cerevisiae strains, strain wild type, hits give low values 1
